# D3 ag – agonists of human D3 dopamine receptor. D3R DiscoveRx beta-arrestin cells, luminescence, 90 min. max activation, %. 410,000 compounds, 0.58% hits; in the data active = max activation above about 30%; note: 0% is about no effect
# Target sequence (P35462 whole entry, looked up): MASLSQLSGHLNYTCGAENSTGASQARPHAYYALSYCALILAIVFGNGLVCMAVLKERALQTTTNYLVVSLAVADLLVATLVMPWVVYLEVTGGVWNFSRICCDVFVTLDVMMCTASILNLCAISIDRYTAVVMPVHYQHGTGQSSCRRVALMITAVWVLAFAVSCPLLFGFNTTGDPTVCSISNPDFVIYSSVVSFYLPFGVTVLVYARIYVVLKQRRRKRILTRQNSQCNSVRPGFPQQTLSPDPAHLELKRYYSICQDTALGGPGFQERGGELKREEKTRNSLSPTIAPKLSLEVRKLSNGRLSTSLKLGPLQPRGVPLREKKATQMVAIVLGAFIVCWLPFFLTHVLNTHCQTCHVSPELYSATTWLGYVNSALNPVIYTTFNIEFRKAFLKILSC
#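 Cells at 1500/well, incubated overnight, then treated with pinned compounds (dopamine as control) for 90 min at 37 degrees C. DiscoveRx reagent added for 30 - 60 minutes at room temperature; luminescence read.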
# PI4K2A block – inhibitors of human PI4K2A; 420,000 compounds, 0.13% hits; activity change, negative = inhibition, % at 76.9 µM; purified PI4K2A, ADP-Glo luminescence, 1 h; active compounds read low; Q9BTU6; in the data active = activity change below about -50%; inconclusive = mostly about -30% to -49%;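 note: -100% = wells without enzyme as full effect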
#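 Compounds are screened against recombinant PI4K2A using PI as substrate and ATP, the latter dispensed at 300 microM. Reactions run one hour at ambient temperature before ADP-Glo detection; full inhibition defined by wells lacking enzyme.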
# LDHA inh – inhibitors of human lactate dehydrogenase A. AID 1347041. P00338. activity change, % (values are at about 110 or 230 µM). purified LDHA, NADH/diaphorase-resazurin fluorescence; active compounds read low. 480,000 compounds, 0.15% hits; in the data active = activity change below about -30%; inconclusive = mostly about -25% to -30%;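 note: plate controls were DMSO wells for no effect and wells without enzyme for full effect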
#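 Human LDH5 (2 nM) was incubated with 0.06 mM NADH and 0.2 mM pyruvate for 5 min at room temperature in Tris pH 7.4. Remaining NADH was coupled through diaphorase/resazurin, and resorufin fluorescence was read at 0 and 20 min.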
# PI5P4K alpha inh – blocks human PI5P4K alpha kinase activity. P48426. max response, %. 330,000 compounds, 1.2% hits. PI5P4Kalpha enzyme, ADP-Glo luminescence, 60 min; active compounds read low; active = max response of -50% or lower; inconclusive = between -30% and -50%; inactive = -30% or higher; note: value at the top dose of about 77 µM; % is set by controls: 0 for no effect and ±100 for the full control effect
#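 Enzyme plus substrate dispensed, test compounds pinned in, then ATP (5 microM final) added. After 60 min at RT, ADP-Glo reagent 1 for 45 min and reagent 2 for 30 min preceded luminescence imaging.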
# DRD3 antagonist – antagonists of human D3 dopamine receptor; P35462; D3R cells, DiscoveRx beta-arrestin luminescence, antagonist mode; active compounds read low; max response, negative = inhibition, %; 360,000 compounds, 2.5% hits; in the data active = max response below about -50%; inconclusive = no clear call, values can overlap the other calls; note: % is set by controls: 0 for no effect and ±100 for the full control effect
#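 Cells plated overnight at 1500 cells/well, then exposed to library compounds with dopamine controls for 90 minutes at 37 degrees C. DiscoveRx reagent added for 30–60 minutes at room temperature; luminescence read, quantitative HTS format.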
# Starred values were filed as active, the others as inactive; u = inconclusive; x = no result shown. Shown are actives, neighbours in structure and some others; about 3.3% of the full set was active somewhere.
SMILES,D3 ag,PI4K2A block,LDHA inh,PI5P4K alpha inh,DRD3 antagonist
Cc1ccccc1OCc1nnc(SCC(=O)O)n1-c1cccc(Cl)c1,6,-1,-10,-53*,0
O=C(CSc1nc2scc(-c3ccccc3)c2c(=O)[nH]1)Nc1ccccc1,8,-3,-7,1,6
CSc1nnc(NC(=O)c2ccc(S(=O)(=O)N3CCOCC3)cc2)s1,2,-5,-3,0,-59*
O=C(NNC(=O)c1cccnc1)Nc1ccc(Cl)c(Cl)c1,4,-7,-3,-7,50
O=C(Cc1ccc(Br)cc1)Nc1ccc(O)c(-c2nc3ccccc3o2)c1,x,x,3,x,x
COc1cc2cc(NC(C)=O)cc(NCc3ccccc3)c2cc1OC,-19,-1,7,-1,u
CC1(C)C2CC=C(/C=N/NC(=S)Nc3cccnc3)C1C2 (stereo not given),7,2,-5,-2,5
OCCNCCOc1ccccc1F,-6,4,-4,-3,-3
Fc1ccc(CN2CCCCCCC2)cc1F,2,-1,u,1,-65*
O=Cc1c(-c2ccc(Cl)cc2)oc2ccc(O)cc12,-3,-1,22,-67*,-1
Cc1nc2ccc(NS(=O)(=O)c3cccc([N+](=O)[O-])c3)cc2s1,36*,2,5,-13,20
CCOC(=O)c1cccc(Nc2nc3ccccc3nc2NS(=O)(=O)c2cccc(C)c2)c1,x,x,-2,x,x
CC[N+](C)(C)CC/C=C1/c2ccccc2Sc2ccc(Cl)cc21,-10,1,-12,-5,-8
CCc1oc(C(=O)O)cc1CN(CC)CC,-5,3,-18,x,-66*
CC(C)n1ncc2cc(C(=O)NCc3ccccc3OC(F)F)cnc21,x,x,-19,x,x
COc1ccccc1CNCC(O)(c1ccc(F)cc1)c1ccc(F)cc1,-14,-2,-4,-2,-1
O=C(COC(=O)c1ccc(NC(=O)c2ccco2)cc1)c1ccccc1,x,x,-5,x,x
O=C(CN(C(=O)c1cccc([N+](=O)[O-])c1)C1CCCCC1)Nc1ccc(Cl)c([N+](=O)[O-])c1,-12,4,-5,9,-79*
COc1cccc(-c2nn(-c3ccccc3)cc2C(=O)NCC(C)(C)N2CCOCC2)c1,x,x,-31*,x,x
O=C1CSC(=S)N1/N=C/c1ccc(O)c(O)c1O,12,-13,6,-95*,25
O=C(Nc1ccc(-c2n[nH]c(=S)o2)cc1)c1ccccc1,1,-2,-3,-63*,0
COc1ccc(C(=O)Nc2cccc(/C=C(\CCC(=O)O)c3nc4ccccc4s3)c2)cc1,12,-8,-14,-56*,5
Cc1cc(C(=O)N2CCC2(C)C(=O)NS(=O)(=O)c2cccc(OC(F)F)c2)nn1C (stereo not given),74*,0,-7,-2,0
COc1cc(-c2nnc3sc(COc4ccc(C(C)(C)C)cc4)nn23)cc(OC)c1OC,x,x,11,x,x
c1ccc(CCNc2nc(-c3ccccn3)nc3ccccc23)cc1,-26,-12,-3,-6,-70*
SMILES,D3 ag,PI4K2A block,LDHA inh,PI5P4K alpha inh,DRD3 antagonist
O=C(NCCCN1CCCC1)c1ccc2c(c1)N(Cc1ccc(F)cc1)C(=O)c1ccccc1S2=O (stereo not given),-15,-6,2,0,u
O=C(CCl)N1N=C(c2ccco2)CC1c1ccco1 (stereo not given),-6,-23,15,-70*,0
Nc1cc(N)c(OCC(F)(F)F)cc1OCC(F)(F)F,6,u,25,-30,-56*
CCOC(=O)c1c(CN2CCCCC2)n(C)c2cc(Br)c(O)cc12,-59,-3,-12,x,-87*
CN(c1ccccc1)S(=O)(=O)c1ccc(C(=O)Nc2nnc(-c3ccc(F)cc3)o2)cc1,-4,-1,3,3,-88*
O=[N+]([O-])c1ccc(O)c(/C=N/Nc2nc3ccccc3[nH]2)c1,-7,-3,-7,6,u
O=C(CNC(=O)c1ccccc1F)NNC(=O)c1ccccc1O,-15,-1,12,0,-59*
C[C@H](Cc1ccc(O)c(O)c1)[C@@H](C)Cc1ccc(O)c(O)c1,10,-3,11,x,x
Cc1ccc(NCN2C(=O)C(=O)c3ccccc32)nc1,-50,10,19,3,-64*
CCc1ccc(NS(=O)(=O)c2ccc(-c3coc(C)n3)cc2)cc1,x,x,8,x,x
O=C(NCc1ccco1)C1CCN(S(=O)(=O)N2CCOCC2)CC1,1,-85*,4,x,18
N#Cc1ccc(Cc2cnc(NC(=O)c3ccccc3)s2)c(C(F)(F)F)c1,x,x,-10,x,x
COc1cccc(OC)c1OCCNC(C)(C)C,9,-2,-17,7,5
COc1cc(/C=N/Nc2nc3c(c(=O)n(C)c(=O)n3C)n2Cc2ccccc2)ccc1OC(=O)c1ccco1,66*,0,1,5,57
CCn1c(SCC(=O)N2CCCCC2)nc2c([nH]c3ccccc32)c1=O,-2,3,-6,3,-8
CC1(c2ccc3c(c2)CCC3)NC(=O)N(Cc2coc(-c3cccs3)n2)C1=O (stereo not given),x,x,-1,x,x
Cc1cc(-n2cccn2)ccc1CN1CCN(C2CCCC2)C(CCO)C1 (stereo not given),-22,1,-2,-2,-70*
CCOc1ccc(-c2nc(CNC(=O)Nc3ccc(OC)c(OC)c3)c(C)o2)cc1,x,x,6,x,x
Cc1ccc(OC(=O)c2ccc(C)c(Br)c2)c(C)c1,x,x,5,x,x
NC(=O)c1nc(Nc2ccccc2)sc1NC(=O)C12CC3CC(CC(C3)C1)C2,x,x,-1,x,x
FC(F)(F)c1cccc(Cc2noc(CN3CCCC3)n2)c1,1,3,-5,-3,-8
Cc1nc(C)c(C(=O)C2=C(O)C(=O)N(CCN3CCOCC3)C2c2ccc(C(C)C)cc2)s1 (stereo not given),x,x,6,x,x
COc1ccc(CCNC(=O)C(=O)NCC2CCCN2S(=O)(=O)c2ccc(OC)cc2)cc1 (stereo not given),34*,3,-3,0,28
O=c1cc2c(=O)oc3cc(O)c(O)oc3c2c(O)c1O,11,3,3,-75*,-5
CC(C)S(=O)(=O)C1=NSC2=NC(=O)/C(=C\c3ccc(OC(=O)c4ccco4)cc3)C(=N)N21,1,-9,-11,-76*,6

# Compound activity as filed in PubChem.
